# Records with an inconclusive call do not appear. Calls of active or inactive are those of the source. Unless noted, no stated cut-off is given here; in the data, active means inhibition above about 80%; inactive means the rest.
# What was measured:
# [1] = P. berghei load reduction in hepatocytes – cell-based, HepG2, luciferase luminescence, HepG2 viability, primary screen (AID 624349; in the data active means parasite load remaining mostly below about 12%, no sharp cut-off; inactive means mostly above about 10%;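 further: 100% = mean of DMSO negative control wells on the same plate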); details: P. berghei liver stage in HepG2, luciferase luminescence, concentration not given here; parasite load remaining: stronger effect = lower value; viability: measured here: HepG2 viability without parasites
# [2] = EMT-state selective cytotoxicity in co-culture – imaging, PC-3E GFP, TEM4-18 mCherry, primary screen (AID 1345086;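 active means compounds killing one labelled cell type while sparing the other, by normalised counts and ratio limits, not self-fluorescent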;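 further: cells exposed to compound for 72 h before imaging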;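 on red/green cell ratio (normalised): normalised mesenchymal count divided by normalised epithelial count so high means epithelial killing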); details: PC-3E GFP / TEM4-18 mCherry co-culture, imaging cell counts, at 1 µM
# [3] = viability loss in pontine glioma line – cell-based, SU-DIPG-XVII, MIPE5.0, CellTiter-Glo, qHTS, dose response (AID 1347060; cut-off not given, nearly all actives have AC50 up to about 26 µM;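 further: cells exposed to compound for 48 hours before viability readout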); details: CellTiter-Glo ATP luminescence
# [4] = viability loss in pontine glioma line – cell-based, SU-DIPG-XIII, MIPE5.0, CellTiter-Glo, qHTS, dose response (AID 1347064; cut-off not given, nearly all actives have AC50 up to about 23 µM;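 further: cells exposed to compound for 48 hours before the viability read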); details: CellTiter-Glo ATP luminescence
# [5] = viability loss in pontine glioma line – cell-based, SU-DIPG-XXV, MIPE5.0, CellTiter-Glo, qHTS, dose response (AID 1347065; cut-off not given, nearly all actives have AC50 up to about 26 µM;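 further: cells exposed to compound for 48 hours before ATP readout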); details: CellTiter-Glo ATP luminescence
# [6] = JHH-DIPG-1 glioma cell viability, MIPE5.0 library, CellTiter-Glo luminescence, qHTS (AID 1347067; cut-off not given, nearly all actives have AC50 up to about 26 µM;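 further: cells exposed to compound for 48 hours before readout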); details: JHH-DIPG-1 glioma viability, CellTiter-Glo ATP luminescence
# [7] = viability loss with induced miR-34 in A549 – imaging, A549 dox-inducible miR-34, nuclei and caspase counts, primary screen (AID 1347080;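 active means compounds whose cell count with miR-34 switched on is under 0.7 times the count with it off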); details: A549 miR-34 inducible, Hoechst nuclei count, 48 h
# [8] = MELAS cybrid and Rieske KO viability enhancers – cell-based, MELAS cybrids, Rieske KO mouse fibroblasts, CellTiter-Glo, primary screen (AID 1508586;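 active means mean z-score across replicates of 1.96 or higher in either the MELAS or the Rieske mutant cell line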;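 further: z relative to plate mean and SD of compound and empty wells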); details: low glucose
# [9] = target: NAD(+) hydrolase SARM1 (Homo sapiens) (UniProt Q6SZW1); assay: blocking NAD cleavage by SARM1 SAM-TIR – cell lysate, NAD-Glo luminescence (AID 1508614;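 active means compound whose remaining NAD level is above about 45 nM, limit read from the data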); details: SAM-TIR HEK293T lysate NADase, at 1 µM, stronger effect = higher value
# [10] = galactose survival enhancers in mitochondrial complex I cybrids – cell-based, galactose medium, ATP luminescence, primary screen (AID 1645843;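 active means z-score of at least 1.8 in each of two replicates, scored against plate mean and spread of sample wells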;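 further: positive z means more ATP and so rescue of galactose-driven cybrid death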); details: complex I mutant cybrid cells, 72 h, stronger effect = higher value
# [11] = growth inhibition, single agent or in combination, cell-based, chromothripsis tumors, cisplatin or BGB combos (AID 1671449); details: LFS_MB_P medulloblastoma cells;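 further: cells exposed for 96 hours; 0% = vehicle DMSO and 100% = killing by high DMSO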
# [12] = growth inhibition, single agent and combos, cell-based, chromothripsis tumors, cisplatin or BGB combos (AID 1671450); details: HDN33 neuroblastoma cells, stronger effect = higher value;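 further: cells exposed to compound for four days; 0% = vehicle DMSO and 100% = cell killing by high DMSO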
# [13] = growth inhibition, single agents and combos, ICB984, cell-based, cisplatin or BGB combos, synergistic combos for chromothripsis tumors (AID 1671451; call rule not given here;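 further: cells exposed for 96 hours before readout; 0% = vehicle DMSO and 100% = killing by high DMSO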); details: ICB984 medulloblastoma cells, drug combinations, stronger effect = higher value
# [14] = growth inhibition, single agents and combos, LFS_MB_1R, cell-based, cisplatin or BGB combos, synergistic combos for chromothripsis tumors (AID 1671452); details: LFS_MB_1R medulloblastoma cells, stronger effect = higher value;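 further: cells exposed for 96 hours before readout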
# [15] = growth inhibition, single agents and combos, HTB85, cell-based, BGB or cisplatin IC20 combos, synergistic combos for chromothripsis tumors (AID 1671453); details: HTB85 osteosarcoma cells, drug combinations, stronger effect = higher value;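 further: cells exposed for 96 hours before readout; 0% = vehicle DMSO and 100% = high DMSO killing control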
# [16] = growth inhibition, single agents and combos, CRL2098, cell-based, BGB or cisplatin IC20 combos, synergistic combos for chromothripsis tumors (AID 1671454); details: CRL2098 osteosarcoma cells, drug combinations, stronger effect = higher value;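 further: cells exposed for 96 h before readout; 0% = vehicle DMSO and 100% = killing by high DMSO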
# [17] = growth inhibition, single agents and combos, HD-MB03, cell-based, BGB or cisplatin IC20 combos, synergistic combos for chromothripsis tumors (AID 1671455; in the data active means inhibition above about 83%;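 further: 0% = vehicle DMSO and 100% = high DMSO as cytotoxic control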); details: HD-MB03 medulloblastoma cells, stronger effect = higher value
# [18] = growth inhibition, single agents and combos, UWB1.289, cell-based, BGB or cisplatin combos, synergistic combos for chromothripsis tumors (AID 1671456); details: UWB1.289 ovarian carcinoma cells, stronger effect = higher value;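 further: cells exposed to compound for four days; 0% = vehicle DMSO and 100% = killing by high DMSO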
# [19] = growth inhibition, single agents and combos, LFS_MB_2R, cell-based, cisplatin combos, synergistic combos for chromothripsis tumors (AID 1671457); details: LFS_MB_2R medulloblastoma cells, stronger effect = higher value;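 further: cells exposed to compound for four days before readout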
# [20] = growth inhibition, MDA-MB-436, cell-based, BGB or cisplatin combos, synergistic combos for chromothripsis tumors (AID 1671458; call rule not given here;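 further: cells exposed for 96 hours; 0% = vehicle DMSO and 100% = killing by high DMSO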); details: MDA-MB-436 breast carcinoma growth inhibition, drug combinations, stronger effect = higher value
# [21] = UWB1.289_BRCA1 ovarian cancer growth, cell-based, BGB or cisplatin combinations (AID 1671459); details: UWB1.289 BRCA1 ovarian carcinoma, drug combinations, stronger effect = higher value
# [22] = drug combination toxicity in non-malignant astrocytes – cell-based, BGB or cisplatin IC20 combos, cytotoxicity control for chromothriptic childhood tumor combination screen (AID 1671460); details: Human astrocytes, viability inhibition, drug combinations, at 0.5 µM, stronger effect = higher value;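 further: cells exposed to compounds for 96 hours before viability readout; 0% = vehicle and 100% = killing control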
# [23] = BT084 cell growth, single and combined drugs, ICGC_MB145, cisplatin and BGB IC40 combos (AID 1671461); details: BT084 medulloblastoma cells, drug combinations, stronger effect = higher value;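 further: cells exposed to drugs for 96 hours; 0% = vehicle DMSO and 100% = high DMSO full killing control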
# [24] = RCMB18 cell growth, single agent and combined, cisplatin and BGB IC40 combos (AID 1671462); details: RCMB18 medulloblastoma cells, stronger effect = higher value;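 further: cells exposed to compound for four days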
# [25] = CRL1545 cell growth, single agent and combined, cisplatin and BGB IC20 combos (AID 1671464); details: CRL1545 osteosarcoma cells, stronger effect = higher value;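 further: cells exposed to compound for 96 hours before readout; 0% = vehicle DMSO and 100% = high DMSO killing control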
# [26] = measured here: combination with BGB IC40, at 0.05 µM
# [27] = measured here: with BGB IC20 combination, at 0.5 µM
# [28] = measured here: with cisplatin IC20 combination, at 0.5 µM
# [29] = measured here: combination with cisplatin, at 0.5 µM
# [30] = measured here: combination with cisplatin, at 5 µM
# Chain of NAD(+) hydrolase SARM1 (Homo sapiens) (Q6SZW1 whole entry, looked up): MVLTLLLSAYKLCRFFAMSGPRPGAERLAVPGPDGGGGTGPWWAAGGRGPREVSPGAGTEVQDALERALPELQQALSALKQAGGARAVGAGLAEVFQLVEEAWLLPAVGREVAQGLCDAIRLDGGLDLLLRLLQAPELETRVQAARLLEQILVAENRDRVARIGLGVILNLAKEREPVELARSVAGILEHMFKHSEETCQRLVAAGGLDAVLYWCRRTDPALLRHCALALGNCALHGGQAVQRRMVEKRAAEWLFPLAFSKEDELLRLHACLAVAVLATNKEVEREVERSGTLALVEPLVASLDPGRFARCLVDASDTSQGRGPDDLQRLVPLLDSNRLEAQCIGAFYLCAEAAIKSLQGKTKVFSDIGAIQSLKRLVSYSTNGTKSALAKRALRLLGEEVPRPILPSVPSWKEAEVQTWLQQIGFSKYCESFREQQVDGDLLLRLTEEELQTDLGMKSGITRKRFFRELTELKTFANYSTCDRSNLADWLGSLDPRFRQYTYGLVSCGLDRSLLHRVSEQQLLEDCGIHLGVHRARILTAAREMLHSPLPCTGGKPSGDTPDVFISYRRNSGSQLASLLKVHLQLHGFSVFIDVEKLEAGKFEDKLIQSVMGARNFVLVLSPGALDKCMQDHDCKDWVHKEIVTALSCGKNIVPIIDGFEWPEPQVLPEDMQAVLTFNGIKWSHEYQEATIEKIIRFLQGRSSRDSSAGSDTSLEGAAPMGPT
structure (smiles),measurement,setting,value
Cc1c(-c2cnccn2)ssc1=S,parasite load remaining,[1],10.1% (inactive)
same,viability,[1],65%
same,red/green cell ratio (normalised),"[2]; actives lie on both sides, counts scaled to control wells, 1 = unselective",1.09 (inactive)
same,normalised cell number,[2]; measured here: epithelial PC-3E GFP cell survival,0.9
same,normalised cell number,[2]; measured here: mesenchymal TEM4-18 mCherry cell survival,0.98
same,AC50,[3],10.5 µM (active)
same,AC50,[4],10.5 µM (active)
same,AC50,[5],11.8 µM (active)
same,AC50,[6],14.8 µM (active)
same,fold change,"[7]; stronger effect = lower value, cell number ratio, induced over uninduced",0.88 (inactive)
same,fold change,[7]; measured here: relative caspase fold change +Dox/-Dox,1.25
same,cell count,"[7]; measured here: total cells with miR-34 induction, stronger effect = lower value",9050
same,cell count,[7]; measured here: total cells without miR-34 induction,10300
same,z-score,"[8]; MELAS cybrid survival, CellTiter-Glo 48 h, stronger effect = higher value",0.683 (inactive)
same,z-score,"[8]; Rieske KO mouse fibroblast survival, CellTiter-Glo 72 h",-0.106
same,remaining NAD,[9],10 nM (inactive)
same,z-score,[10],-0.085 (inactive)
same,inhibition,"[11]; at 0.5 µM, stronger effect = higher value",-20.5% (inactive)
same,inhibition,"[11]; measured here: combination with BGB IC20, at 0.005 µM",-19.2%
same,inhibition,"[11]; measured here: combination with BGB IC40, at 0.005 µM",-19%
same,inhibition,[11]; [26],-17.6%
same,inhibition,"[11]; measured here: combination with cisplatin, at 0.5 µM, stronger effect = higher value",-32.1%
same,inhibition,"[11]; measured here: combination with cisplatin, at 5 µM, stronger effect = higher value",-10.5%
same,inhibition,"[12]; BGB combo, at 5 µM",-58.5%
same,inhibition,[12]; at 0.5 µM,-42% (inactive)
same,inhibition,"[12]; cisplatin combo, at 5 µM",-70%
same,inhibition,[12]; [27],-31.4%
same,inhibition,[12]; [28],-48.3%
same,inhibition,"[12]; single agent, at 5 µM",-46.9%
same,inhibition,"[13]; BGB IC20 combo, at 0.005 µM",-28.8%
same,inhibition,"[13]; BGB IC40 combo, at 0.005 µM",-23.8%
same,inhibition,"[13]; BGB IC40 combo, at 0.05 µM",-8.66%
same,inhibition,[13]; at 0.5 µM,-19.7% (inactive)
same,inhibition,"[13]; cisplatin combo, at 0.05 µM",-8.66%
same,inhibition,"[13]; cisplatin combo, at 0.5 µM",-33.7%
same,inhibition,"[13]; cisplatin combo, at 5 µM",-21.2%
same,inhibition,"[13]; measured here: 5 uM single agent, at 5 µM",-0.147%
same,inhibition,[14]; at 0.5 µM,-48.5% (inactive)
same,inhibition,[14]; [26],12.7%
same,inhibition,[14]; [29],-42.8%
same,inhibition,[14]; [30],-46.1%
same,inhibition,[15]; at 0.5 µM,-26% (inactive)
same,inhibition,"[15]; measured here: with BGB IC20, at 0.5 µM",-48%
same,inhibition,"[15]; measured here: with BGB IC20, at 5 µM",-29.8%
same,inhibition,"[15]; measured here: with cisplatin IC20, at 0.5 µM",-19.3%
same,inhibition,"[15]; measured here: with cisplatin IC20, at 5 µM",6.84%
same,inhibition,"[15]; single agent, at 5 µM",-28%
same,inhibition,[16]; at 0.5 µM,-91.2% (inactive)
same,inhibition,"[16]; measured here: combination with BGB at IC20, at 0.5 µM",-80.8%
same,inhibition,"[16]; measured here: combination with cisplatin at IC20, at 0.5 µM",-109%
same,inhibition,[17]; at 0.5 µM,-13% (inactive)
same,inhibition,"[17]; measured here: combo with BGB at IC20, at 0.5 µM",-1.23%
same,inhibition,"[17]; measured here: combo with cisplatin at IC20, at 0.5 µM",-23%
same,inhibition,[18]; at 0.5 µM,-15.7% (inactive)
same,inhibition,"[18]; measured here: inhibition with BGB combination, at 0.05 µM",-24.2%
same,inhibition,"[18]; measured here: inhibition with cisplatin combination, at 0.05 µM",3.36%
same,inhibition,[19]; at 0.5 µM,-15.7% (inactive)
same,inhibition,[19]; [29],-6.9%
same,inhibition,[19]; [30],-12.4%
same,inhibition,[20]; at 0.5 µM,-20.6% (inactive)
same,inhibition,"[20]; measured here: BGB combination, at 0.5 µM",-19.7%
same,inhibition,"[20]; measured here: BGB combination, at 5 µM",-36%
same,inhibition,"[20]; measured here: cisplatin combination, at 0.5 µM",-33%
same,inhibition,"[20]; measured here: cisplatin combination, at 5 µM",-12.1%
same,inhibition,"[21]; BGB combination, concentration series, at 5 µM",-4.42%
same,inhibition,[21]; at 0.5 µM,-14.9% (inactive)
same,inhibition,"[21]; cisplatin combination, concentration series, at 5 µM",-10.4%
same,inhibition,[22],0.12% (inactive)
same,inhibition,[22]; measured here: combo with BGB IC20,-4.93%
same,inhibition,[22]; measured here: combo with cisplatin IC20,-9.68%
same,inhibition,[23]; at 0.5 µM,-10.9% (inactive)
same,inhibition,"[23]; cisplatin combination, at 0.5 µM",-13.8%
same,inhibition,"[23]; cisplatin combination, at 5 µM",-45.9%
same,inhibition,"[23]; measured here: BGB IC40 combination 0.05 uM, at 0.05 µM",2.43%
same,inhibition,"[23]; single agent, at 5 µM",-13.6%
same,inhibition,[24]; at 0.5 µM,-21% (inactive)
same,inhibition,"[24]; cisplatin combo, at 5 µM",-46.1%
same,inhibition,"[24]; measured here: BGB IC40 combination, at 0.05 µM",-10.6%
same,inhibition,[24]; [29],-54.1%
same,inhibition,"[24]; single agent, at 5 µM",-29.2%
same,inhibition,[25]; at 0.5 µM,-60.7% (inactive)
same,inhibition,[25]; [27],-51%
same,inhibition,[25]; [28],-65.5%
same,inhibition,"[25]; single agent, at 0.05 µM",-3.94%
same,inhibition,"[25]; single agent, at 5 µM",-64.9%

# Reference: PubChem BioAssay
